S1P2 blocker: antagonists of human S1P2 receptor. actives 0.21% (n = 97,000). inhibition, % at 5 µM. cell-based S1P2 antagonist assay, inhibition at 5 uM; in the data active = inhibition above about 45%;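 note: CRE beta-lactamase reporter cells expressing human S1P2 stimulated with S1P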
GALR2 ag: activates the human galanin receptor 2. GALR2-expressing cells, agonist activation read-out. activation, % (no concentration beside the values). actives 0.48% (n = 140,000). AID 803; in the data active = activation above about 5%, passing the limit was not always enough
Target sequence (O43603 whole entry, looked up): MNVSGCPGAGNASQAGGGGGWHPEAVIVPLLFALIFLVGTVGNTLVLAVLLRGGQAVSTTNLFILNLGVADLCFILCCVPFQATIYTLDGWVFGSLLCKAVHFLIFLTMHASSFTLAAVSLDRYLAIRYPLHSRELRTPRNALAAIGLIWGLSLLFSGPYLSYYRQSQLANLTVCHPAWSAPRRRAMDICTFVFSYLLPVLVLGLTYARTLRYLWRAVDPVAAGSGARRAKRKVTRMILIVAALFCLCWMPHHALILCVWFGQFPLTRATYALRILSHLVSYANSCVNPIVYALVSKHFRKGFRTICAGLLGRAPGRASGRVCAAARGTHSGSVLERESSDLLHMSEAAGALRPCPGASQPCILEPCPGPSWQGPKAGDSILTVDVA
GALR2 blocker: antagonists of human galanin receptor 2 (GALR2); actives 0.39% (n = 140,000); inhibition, % at 4 µM; GALR2-expressing cells, antagonist mode; O43603; in the data active = inhibition above about 27%;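 note: cells stimulated with galanin 1-16 at roughly its EC80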
S1P2 agonist: activates the human S1P2 receptor | activation, % at 4.5 µM | O95136 | S1P2-expressing cell line, agonist reporter read-out | actives 0.46% (n = 97,000); in the data active = activation above about 16%
MT1-MMP txn act: MT1-MMP promoter transcription activation | HT1080 MT1-MMP promoter luciferase reporter, luminescence, overnight; active compounds read high | actives 0.16% (n = 86,000) | activation factor at 10 µM;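 active = activation factor of at least 2 for MT1-MMP transcription at 10 µM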
Smad3 FoxH1 inh: inhibitors of human Smad3 transcription factor binding. P84022. TR-FRET Smad3/Dy647-FoxH1 peptide binding, europium anti-His. inhibition, % at 25 µM. actives 0.29% (n = 88,000);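 active = compounds that reduce the energy-transfer binding signal between the protein and its labelled peptide by more than half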
Hits are given with their value; . = inactive; / = not tested or not shown; [ ] = dose if it differs, or a comment. In the library only some 1.4% were active in any assay of this set; here they are far more common.

SMILES | S1P2 blocker | GALR2 ag | GALR2 blocker | S1P2 agonist | MT1-MMP txn act | Smad3 FoxH1 inh
Cc1cccc2nc(=S)n(C(=O)c3ccco3)n12 | . | . | . | . | 2.1 | .
O=C(O)[C@H]1CCCN1Cc1cc2ccccc2c2ccccc12 | / | / | / | / | / | .
CO/N=C/c1ccc(Sc2ccccc2N)c([N+](=O)[O-])c1 | . | . | . | 17 | . | .
C[C@@H](NC(=O)C1(N)CCCC1)C(=O)O | / | / | / | / | / | .
O=c1c2c3c(sc2nc2sc(C4CC4)nn12)CCCC3 | . | . | . | . | 2 | .
O=C(NCCCN1CCCCCC1)c1ccc(CS(=O)(=O)Cc2ccccc2F)o1 | . | . | . | . | . | 69
CCOC(=O)c1ccc(NC(=O)N2CCN(CCc3ccccc3)CC2)cc1 | . | . | . | . | . | .
O=C(c1cc2ccccc2oc1=O)N(Cc1ccccc1)Cc1ccc2c(c1)OCO2 | . | . | . | . | 2.5 | .
O=C1CCCN1CCCNc1ncnc2c1[nH]c1ccc(Cl)cc12 | . | . | . | 17 | . | .
CCc1ccc(-c2nc(NC(=S)NC(=O)c3cccs3)sc2C)cc1 | . | . | . | 17 | / | /
N/C(=N/O)c1cn([C@H]2O[C@@H](CO)[C@H](O)[C@H]2O)c2ncnc(NO)c12 | / | / | / | / | / | .
O=C(O)CCCc1ccc2ccccc2c1 | / | / | / | / | / | .
O=C(C[n+]1ccc2ccccc2c1)c1ccc2ccc3ccccc3c2c1 | / | / | / | / | / | 81
CO/N=C/c1ccc(Sc2ccccc2)c([N+](=O)[O-])c1 | . | . | . | . | / | .
N#Cc1c(N)n(CCOC(=O)c2cccc(Br)c2)c2nc3ccccc3nc12 | . | . | . | . | . | .
COc1cccc(Nc2nc3ccccc3nc2-n2nc(C)cc2C)c1 | . | 23 | . | 38 | / | .
CCOC(=O)c1c(NC(=O)CSc2n[nH]c(CNc3ccccc3)n2)sc(C)c1C | . | . | . | . | . | .
Cc1cc2nc(C3CCCN(C(=S)Nc4ccccc4C)C3)[nH]c2cc1C (centres undefined) | . | . | . | . | / | /
Cc1nc2ccccc2n1CCc1nc2c3ccccc3nc(SCC#N)n2n1 | . | . | . | 39.4 | . | .
Oc1cc(CN2COc3ccccc32)c(O)cc1CNC1CCCCC1 | / | / | / | / | / | 74
CCCCCC(=O)Nc1nc(C)c(-c2csc(Nc3cc(Cl)ccc3OC)n2)s1 | . | . | . | 16.8 | / | /
O=C(O)C(Cl)(c1ccccc1)c1ccccc1 | / | / | / | / | / | .
COC(=O)c1ccc(NC(=O)c2sc3nc(-c4ccccc4)cn3c2C)cc1 | 47 | . | . | . | . | .
FC(F)(F)c1nc(SCc2ccc(Cl)cc2)n[nH]1 | / | / | / | / | / | .
Cc1ccc(-c2noc(CCC(=O)N3CCCc4ccccc43)n2)cc1 | . | . | . | 43 | . | .
SMILES | S1P2 blocker | GALR2 ag | GALR2 blocker | S1P2 agonist | MT1-MMP txn act | Smad3 FoxH1 inh
COc1ccc2ccccc2c1/C=C/C(=O)c1ccccc1 | / | / | / | / | / | .
COc1ccc(-c2nnn(Cc3ccccc3F)n2)cc1 | . | . | . | . | 2.3 | .
COc1ccc(C2CC(c3c(O)cc(C)oc3=O)=NCCS2)c(OC)c1 (centres undefined) | / | . | 27.7 | / | . | .
CCOC(=S)SCC(=O)Nc1nc(-c2ccccc2)cs1 | / | . | . | / | / | /
c1cc2c(cc1C(N1CCNCC1)N1CCNCC1)OCO2 | / | / | / | / | / | .
c1ccc(-c2cc3n(c2)CCc2ccccc2-3)cc1 | . | . | . | . | 2.6 | .
O=C(Nc1ccc2c(c1)Cc1ccccc1-2)[C@@H]1[C@H](C(=O)O)[C@]2(Cl)C(Cl)=C(Cl)[C@@]1(Cl)C2(Cl)Cl | / | / | / | / | / | .
COCCn1c(=NC(=O)/C=C/c2ccccc2Cl)sc2cc(NC(C)=O)ccc21 | / | 6.0 | . | / | / | /
CCCCCCc1cc2cc(C(=O)Nc3ccccc3)c(=O)oc2cc1O | / | . | . | / | / | /
COc1ccc(Cc2nc(C(=O)Nc3ccc(Cl)cc3)cs2)cc1 | . | . | . | . | . | .
CC(C)(CCC(C)(C)c1ccccc1)c1ccccc1 | / | / | / | / | / | .
Nc1ccccc1-c1nnc(-c2ccc(-c3ccccc3)cc2)o1 | . | . | . | 20 | / | /
COc1ccc(NC(=O)Cn2nnc(C(=O)NCc3ccccc3OC)c2N)cc1Cl | 47 | . | . | . | . | /
CCN(CCO)C[C@@H]1CCC[C@@H]2CCCC[C@H]21 | / | / | / | / | / | .
O=C(O)C1CCCCC1C(=O)NCc1ccccc1 (centres undefined) | . | . | . | . | 2 | .
O=C(O)c1ccccc1/C=N/N=C1c2ccccc2-c2ccccc21 | / | / | / | / | / | 62.3
O=C(O)CCC(=O)c1ccc[nH]1 | / | / | / | / | / | .
Cc1ccc(-n2nc3c([n+]2[O-])CCc2c-3no[n+]2[O-])cc1 | / | . | 48.6 | / | . | .
COc1cc(/C=c2\sc3nc(-c4ccncc4)nn3c2=O)ccc1OC(C)=O | . | . | . | . | . | 83.8[fluorescence artefact?]
CCCc1nc(Cl)c(C#N)c2c1CCCC2 | / | . | . | / | / | /
O=C(Cn1cnc2c(nnn2Cc2ccc(F)cc2)c1=O)NCc1ccco1 | . | . | . | 33 | . | .
COC(=O)c1[nH]c2cccc(OC)c2c1NC(=O)CN1CC2(C)CC1CC(C)(C)C2 (centres undefined) | . | . | . | . | . | 67[fluorescence artefact?]
Cc1nc2cc(NC(=O)N(C)c3ccc4ccccc4c3)ccc2o1 | . | 5.0 | . | . | . | .
CCOC(=O)c1ccc(NC(=O)N2CC(C)OC(C)C2)cc1 (centres undefined) | . | . | . | . | 2 | .
CCC(C)NC(=O)C1CCN(c2nc(OC)nc(OC)n2)CC1 (centres undefined) | . | . | . | 22 | . | .
SMILES | S1P2 blocker | GALR2 ag | GALR2 blocker | S1P2 agonist | MT1-MMP txn act | Smad3 FoxH1 inh
c1ccc(-c2nnc(-c3ccccc3)o2)cc1 | . | . | . | . | . | .
N#C/C(=C\Nc1ccccn1)C(=O)c1ccco1 | / | / | / | / | / | .
C[C@H](C(=O)c1ccncc1)c1ccccn1 | / | / | / | / | / | .
O=C(O)/C(Cc1cn[nH]n1)=N\O | / | / | / | / | / | .
CC(C)C(=O)Nc1nc(-c2ccccc2)ns1 | . | . | . | . | 2 | .
CCc1cc(C(=O)Nc2ccc(C)cc2Br)cs1 | . | . | . | . | 2 | .
O=C(O)C1CCCCC1C(=O)NCc1ccc(F)cc1 (centres undefined) | . | . | . | . | . | .
Cc1cc(=O)oc2cc(Nc3ccccc3)ccc12 | / | . | . | / | / | /
CC(C)CCNC(=O)CN(CC1CCCO1)C(=O)CCC(=O)Nc1ccccn1 (centres undefined) | . | . | . | . | . | .
O=C(O)c1cc(-c2ccc(-c3ccc(-c4cc(C(=O)O)c5cc(Cl)ccc5n4)cc3)cc2)nc2ccc(Cl)cc12 | / | / | / | / | / | .
COC(=O)c1ccc(C(/C=C/[C@@H](C)C(=O)NCc2ccc(C)o2)NC(=O)OCc2ccccc2)cc1 (some centres undefined) | / | / | / | / | . | /
CCCc1nc(N)c(C#N)c(N)c1C#N | . | . | . | 17 | . | .
COCCNC(=O)c1c(N)n(-c2ccccc2)c2nc3ccccc3nc12 | . | 4.9 | . | . | . | .
CCSc1nc(-c2ccccc2)nc(C(Cl)Cl)n1 | / | 7.6 | . | / | / | /

Source: PubChem BioAssay (several laboratories)
